Screens from PubChem.
A selection: hits, their analogues and other compounds. The true share with any hit is near 11%.
L3MBTL1 inh = qHTS Assay for the Inhibitors of L3MBTL1; 0.66% of 230,000 active; Potency, µM (titrated, usually from 57.1 µM), usual class: inhibitors; AlphaScreen L3MBTL1–H3K9me1 peptide binding; AID 485360, 2010; note: nearly all actives have a fitted effect of over 60% in size
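First, the protein-peptide complex forms for 30 min at room temperature (L3MBTL1 50 nM, biotinylated H3K9me1 peptide 75 nM). Next, compounds are pin-transferred and incubated 30 min. Finally, AlphaScreen beads are added and read after 30 min.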
BAZ2B block = qHTS Assay for Inhibitors of BAZ2B | Potency, µM (highest dose often 114 µM), hits mostly inhibitors | AlphaScreen BAZ2B-H3K14Ac peptide displacement | AID 504333, 2011 | 4.4% of 360,000 active | Bromodomain adjacent to zinc finger domain protein 2B (Homo sapiens), Q9UIF8; note: nearly all actives have a fitted effect of over 60% in size
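Compounds, titrated to a top concentration of 110 uM, were incubated 30 min at room temperature with preformed BAZ2B/acetyl-K14 H3 peptide complex (50 nM each). Proximity signal was measured by AlphaScreen after 20 min with beads.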
HP1b chromo inh = HTS for Inhibitors of HP1-beta Chromodomain Interactions with Methylated Histone Tails. Chromobox protein homolog 1 (Homo sapiens), P83916. AlphaScreen HP1-beta / biotin-H3K9me3 peptide binding. Potency, µM (series often up to 114 µM), usual class: inhibitors. 0.56% of 390,000 active; note: nearly all actives have a fitted effect of over 70% in size
Target sequence (P83916 whole entry, looked up): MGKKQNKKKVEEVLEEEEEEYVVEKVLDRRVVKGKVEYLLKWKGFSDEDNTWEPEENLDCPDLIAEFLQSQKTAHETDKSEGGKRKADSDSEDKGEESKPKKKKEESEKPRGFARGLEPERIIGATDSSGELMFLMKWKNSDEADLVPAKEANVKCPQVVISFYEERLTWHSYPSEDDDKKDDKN
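Compound inhibition of the preformed complex between 50 nM HP1-beta and 50 nM biotinylated H3K9me3 peptide was read by AlphaScreen. Buffer was PBS pH 7.4 with 0.01% Tween-20. Incubations ran 30 min at room temperature, with 10 ug/mL donor/acceptor beads.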
G9a inh = qHTS Assay for Inhibitors of Histone Lysine Methyltransferase G9a; Histone-lysine N-methyltransferase EHMT2 (Homo sapiens), Q96KQ7; 8.8% of 350,000 active; Potency, µM (doses to about 102 µM), hits mostly inhibitors; G9a H3K9 monomethylation, AlphaScreen, 2 h; note: nearly all actives have a fitted effect of over 75% in size
Target sequence (Q96KQ7 913-1193 limits assumed): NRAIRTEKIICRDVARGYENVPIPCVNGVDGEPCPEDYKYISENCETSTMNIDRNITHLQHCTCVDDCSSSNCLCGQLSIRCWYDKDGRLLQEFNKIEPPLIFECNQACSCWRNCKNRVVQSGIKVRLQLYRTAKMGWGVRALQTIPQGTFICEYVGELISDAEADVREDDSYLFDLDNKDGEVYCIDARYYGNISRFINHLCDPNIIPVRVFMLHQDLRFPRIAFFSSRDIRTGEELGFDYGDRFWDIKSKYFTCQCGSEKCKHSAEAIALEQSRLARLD
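Step 1: enzyme (final 20 nM) with compound, 15 min RT. Step 2: substrate peptide 500 nM and SAM 20 uM, 2 h RT. Step 3: anti-H3K9me1 antibody and AlphaScreen beads, 10 min, then plate read.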
JMJD2A Tudor = qHTS Assay for Inhibitors of JMJD2A-Tudor Domain | AID 504339, 2011 | AlphaScreen JMJD2A-Tudor / H3K4me3 peptide binding | Lysine-specific demethylase 4A (Homo sapiens), O75164 | Potency, µM (highest dose often 114 µM), actives largely listed as inhibitors | 4.4% of 390,000 active; note: nearly all actives have a fitted effect of over 50% in size
Each line names hits and unclear results; the compound was inactive in the other large screens. Calls come from the whole dose curve; as a rule, active = well fitted inhibition curve with a large enough effect; inconclusive = small, poorly fitted or top-dose-only effect; inactive = no such curve, though single readings can be large or run the other way.

O=C(Cc1cccs1)NNC(=S)NC(=O)c1ccc(F)c(F)c1	G9a inh inconclusive
COc1ccccc1NS(=O)(=O)c1ccc(C)c(C(=O)N2CCN(c3ccc(O)cc3)CC2)c1	JMJD2A Tudor 28.2µM (no result: BAZ2B block, G9a inh)
COC(=O)c1ccc(CC(=O)c2c(C)cc(O)cc2O)o1	L3MBTL1 inh inconclusive, BAZ2B block inconclusive, G9a inh 45µM, JMJD2A Tudor inconclusive
CCCCNC(=O)C(CC)Sc1nnc(-c2ccc(F)cc2)c(-c2ccc(F)cc2)n1 (centres undefined)	none (no result: L3MBTL1 inh)
CCc1ccc2occ(CC(=O)Nc3c(C(=O)c4ccc(F)cc4)oc4ccccc34)c2c1	G9a inh inconclusive (no result: L3MBTL1 inh)
CC1(C)Cc2c(C#N)c(NCCc3ccccc3)nc(-c3ccco3)c2CO1	none
Cc1sc2nc(C3CC3)nc(SCC(=O)N3c4ccccc4CC3C)c2c1C (centres undefined)	none
O=C(CN1C(=O)/C(=C/c2ccccc2Cl)SC1=S)NC1C=CS(=O)(=O)C1 (centres undefined)	none (no result: L3MBTL1 inh)
O=C(Nc1nc2n(n1)C(c1ccccc1)C=C(c1ccccc1)N2)c1ccco1 (centres undefined)	BAZ2B block 25µM, G9a inh 22µM
C=Cc1ccc(C(=O)N2CCCC(Nc3ccc4c(c3)OCCO4)C2)cc1 (centres undefined)	BAZ2B block inconclusive, G9a inh 40µM, JMJD2A Tudor inconclusive (no result: L3MBTL1 inh)
COc1ccc(-c2cc3ccc(O)c(CN4CCCC4)c3oc2=O)cc1OC	none (no result: L3MBTL1 inh)
Cc1cc(N(C)C)ccc1N=Nc1ccc2ncccc2c1	L3MBTL1 inh 8.9µM, BAZ2B block 3.2µM, HP1b chromo inh 8.9µM, JMJD2A Tudor 6.3µM
COc1ccc(N2CCN(C3CCCN(C(=O)c4cccc(C)n4)C3)CC2)cc1 (centres undefined)	G9a inh 50µM (no result: L3MBTL1 inh)
CC(=O)C1=C(O)C(=O)N(c2ccc(C(=O)O)cc2)C1c1ccccc1 (centres undefined)	BAZ2B block inconclusive, G9a inh 44.7µM, JMJD2A Tudor 31.6µM (no result: L3MBTL1 inh)
CCc1ccccc1NC(=O)Cn1ccn(-c2cc(C)cc(C)c2)c(=O)c1=O	none (no result: L3MBTL1 inh)
COc1cc2c(=O)n(Cc3ccccc3Cl)c(=O)n(CC(=O)Nc3ccc(C)c(C)c3)c2cc1OC	none (no result: L3MBTL1 inh)
CC(=O)Nc1ccc(S(=O)(=O)NC2=NCN(C(C)C)CN2)cc1	none (no result: L3MBTL1 inh)
O=C(COc1cccc(Cl)c1)Nc1ccc(N2CCOCC2)cc1	G9a inh 79µM (no result: L3MBTL1 inh)
O=C(CSc1nnc(SCc2cccc3ccccc23)s1)c1ccc2c(c1)OCO2	G9a inh inconclusive
N/C(=N\OC(=O)c1ccc(Br)o1)c1ccccn1	G9a inh 20µM
CCOC(=O)CN1NC2(CCCCCC2)NC1=S	JMJD2A Tudor 50µM (no result: G9a inh)
CC(/C=C1\SC(=S)N(NC(=O)c2ccc(C)cc2)C1=O)=C\c1ccccc1	BAZ2B block inconclusive, G9a inh inconclusive, JMJD2A Tudor inconclusive
Cn1cc(Br)c(NC(=O)/C=C/C(=O)O)n1	G9a inh 0.71µM
Cc1ccc(C(=O)CCS(=O)(=O)c2ccc(Br)cc2)cc1	none (no result: L3MBTL1 inh)
O=C(CSc1nn(-c2ccc(Cl)cc2)c(=S)s1)N1CCN(C(=O)c2ccco2)CC1	G9a inh 79µM
CN(C)c1ccc(C(CNC(=O)c2ccccc2Br)c2c[nH]c3ccccc23)cc1 (centres undefined)	L3MBTL1 inh inconclusive, BAZ2B block 14.1µM, G9a inh 10µM
O=[N+]([O-])c1ccc(O)c(/C=N/NC(=S)Nc2ccc(Cl)cc2Cl)c1	BAZ2B block 32µM, JMJD2A Tudor 79µM (no result: L3MBTL1 inh, G9a inh)
COC(=O)c1cc(C)sc1NC(=O)CSc1ncccn1	G9a inh 10µM (no result: L3MBTL1 inh)
COC(=O)CCC(=O)OC1(C)C(=O)C2=CN(c3ccc(OC)cc3)C(c3ccc(OC)cc3)=CC2=C(Br)C1=O (centres undefined)	HP1b chromo inh inconclusive, JMJD2A Tudor 40µM (no result: L3MBTL1 inh, BAZ2B block, G9a inh)
CCc1ccc(NC(=O)CCn2cccc2)cc1	BAZ2B block inconclusive, G9a inh 50µM (no result: L3MBTL1 inh)
COCCn1c(=O)c(-c2cccc(C#N)c2)nc2cnc(N3CCNCC3)nc21	none (no result: L3MBTL1 inh, BAZ2B block, HP1b chromo inh, JMJD2A Tudor)
C=CCn1c(CNS(=O)(=O)c2ccc(Br)cc2)n[nH]c1=S	G9a inh 31.6µM, JMJD2A Tudor 28.2µM (no result: L3MBTL1 inh)
Cc1ccc(SC2CC(=O)N(c3ccc4c(c3)OCCO4)C2=O)cc1 (centres undefined)	G9a inh inconclusive
Cc1ccc(C2CC(=O)N(Cc3ccc(F)cc3)c3c2c(C)nn3-c2nc(C)cc(C)n2)cc1 (centres undefined)	none (no result: L3MBTL1 inh)
CCNC(=O)CC1C(=O)N(c2cccc(OC)c2)C(=O)N1Cc1ccc(OC)c(OC)c1 (centres undefined)	none (no result: L3MBTL1 inh)
O=C(O)C(=O)/C(=C\c1ccsc1)c1ccc2ccccc2n1	G9a inh inconclusive, JMJD2A Tudor 89µM (no result: L3MBTL1 inh)
N#Cc1c(/N=C/c2ccco2)sc2c1CCC2	G9a inh inconclusive (no result: L3MBTL1 inh)
C/C(=N/OC(=O)c1ccc(C(F)(F)F)cc1)c1oc(C)nc1C	none
O=C(NCCc1ccc(Cl)cc1)C1CCN(S(=O)(=O)c2ccc(-n3cnnn3)cc2)CC1	JMJD2A Tudor 79.4µM
Cc1cccc(C(=O)NC(=S)NCc2ccccc2)c1	none (no result: L3MBTL1 inh, BAZ2B block, G9a inh)
COc1ccc(C2=Nc3nc(-c4ccccc4)cn3C(c3ccc(OC)cc3)C2)cc1 (centres undefined)	G9a inh 22µM
Cc1ccc2cc(C3CC(c4ccco4)=NN3S(=O)(=O)c3ccccc3)c(Cl)nc2c1 (centres undefined)	G9a inh 50µM
CC(=O)OC[C@H]1O[C@@H](O/N=C(\C)CCN2CCCCc3nc(C)c(C)cc32)[C@H](OC(C)=O)[C@@H](OC(C)=O)[C@@H]1OC(C)=O	G9a inh inconclusive (no result: HP1b chromo inh, JMJD2A Tudor)
CC(OC(=O)c1cc(=O)[nH]c2ccccc12)C(=O)N1C(C)CCCC1C (centres undefined)	JMJD2A Tudor 17.8µM
Cc1ccc(OCCN2CCCCCC2)c(C)c1	none (no result: L3MBTL1 inh)
Cc1ccc(-n2ncc3c(NCCC4=CCCCC4)ncnc32)cc1	G9a inh inconclusive (no result: L3MBTL1 inh)
O=C(N/N=C/c1ccc(N2CCOCC2)o1)c1cccc(F)c1	G9a inh 7.08µM, JMJD2A Tudor inconclusive
Nc1cccc(-c2cn3ccsc3n2)c1	BAZ2B block inconclusive (no result: L3MBTL1 inh)
COC(=O)c1ccc(CNC(=O)COC(=O)c2cc(Cl)nc(Cl)c2)cc1	G9a inh 50µM
Cc1ccc(NC(=O)CSc2nnc(CNC(=O)c3ccco3)n2C)cc1C	none
CC1CCC2(CC1)OCC1(CCC3(COC4(CCC(C)CC4)OC3)C1=O)CO2 (centres undefined)	none (no result: G9a inh)
COCCNC(=O)c1cnc2sc(N3CCCCC3)nn2c1=O	none (no result: L3MBTL1 inh)
